The full list was thinned out, with hits kept by preference.
Pf Dd2 growth – qHTS Primary assay for Inhibitors of Plasmodium falciparum Dd2 growth in vitro; P. falciparum Dd2 growth, SYBR Green, 72 h; 120,000 tested, 4.3% active; Potency, µM (highest dose often 28.9 µM), inactives show at the highest dose activity, negative = inhibition, usual class: inhibitors; active = well fitted inhibition curve with a large enough effect;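 also: plate controls were DMSO vehicle for no effect and reference drug for full effect; nearly all actives have a fitted effect of over 65% in size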
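Readout: SYBR Green fluorescence, 485 nm excitation, 535 nm emission, after ~16 h lysis at 37C. Before that, Dd2-infected red cells (2.5% hematocrit) grew 72 h with compound, 29 uM top final concentration.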
Numbers without * were called inactive; i = inactive; [ ] = dose if it differs, or a comment. Potency is read from the fitted curve at half-maximal effect.

SMILES	Pf Dd2 growth
Cn1cc(S(=O)(=O)c2ccc(Cl)cc2)c(=O)c2cc(F)c(N3CCCCCC3)cc21	14µM*
C#CCOc1ccc(-c2nnc(Nc3ccc(NC(C)=O)cc3)c3ccccc23)cc1	44%
CC(=O)N1CCN(C(=O)c2cccs2)[C@H](C(=O)N[C@@H](CC2CCCCC2)C(N)=O)C1	6%[44.1 µM]
CCCCOc1ccc(-c2nonc2NC(=O)c2ccco2)cc1	42%
Cc1ccc(C)c(NC(=O)N2C[C@H](c3nc(-c4cccnc4)no3)[C@@H](C)C2)c1	i
Cc1oc2c(c1C(=O)N(C)C)CN(C(=O)CCc1ccccc1)CC2	6.3µM*
Cc1ccc(-n2c(C3CCN(C(=O)Cc4ccc(Cl)cc4)CC3)n[nH]c2=O)cc1	13µM*
CCNC(=O)c1cc(NC(=O)CC)cc2nc(C)ccc12	-16%
CNC(=O)CCn1ncc2cc(OC3CCc4cccc(-c5ccnc(C)c5)c43)ccc21 (configuration not stated)	0%[44.1 µM]
COc1ccc(OC)c(NC(=O)CSc2ccc(-c3cccs3)nn2)c1	57%[5.79 µM]
Cc1ccc(Nc2c(-c3ccsc3)nc3cccc(C)n23)cc1	-1%
Cc1ccccc1C(=O)Nc1ccc2nc(Nc3cccc(C(F)(F)F)c3)cc(C)c2c1	-9%
NC(=O)c1ccccc1OC[C@@H]1CCCN2CCCC[C@H]12	i
CN1C(=O)C2(CCN(Cc3cccc4ccccc34)C2)c2ccccc21 (configuration not stated)	13µM*
O=C(COc1ccccc1Cl)Nc1ccc(-c2nc3ccccc3s2)cc1	70%[5.79 µM]
CCC(=O)Nc1ccc(C2(C(=O)O)CCC2)cc1	21%
COC(=O)C1=C(C)N(Cc2cccc(Cl)c2)C(=O)CC1c1ccccc1Cl (configuration not stated)	i
COc1ccccc1CNC(=O)c1cnc2sc(N3CCOCC3)nn2c1=O	6%
COc1ccc(-c2noc(-c3nc(Cc4cccc(F)c4)no3)n2)cc1	i
CCN(CC)S(=O)(=O)c1ccc2c(c1)N(CC(=O)Nc1ccc(F)cc1)C(=O)CO2	19%
COc1ccccc1NC(=O)Cn1nnc(C(=O)NCc2cccs2)c1N	-23%
Cc1cc(N2CCCCC2)nc2ccc(NC(=O)CCC(=O)N3CCN(c4cccc(Cl)c4)CC3)cc12	11µM*
Cc1cc(=O)n(CC(=O)Nc2cccc(F)c2)c(-c2ccccc2)n1	i
Cc1ccc(-c2cc(C(=O)NC(C)c3ccccc3)c3ccccc3n2)cc1C (configuration not stated)	-16%
CC(C)=CCn1c(-c2cc(C)oc2C)cn2cc(C(=O)N(C)CC(C)C)nc2c1=O	11µM*
SMILES	Pf Dd2 growth
COc1ccc(-c2nc3n(n2)C(c2ccccc2F)C(C(=O)Nc2cccnc2)=C(C)N3)cc1OC (configuration not stated)	10µM*
CC1(C)CNC(=O)c2nc(CCN3CCC(C(N)=O)CC3)[nH]c2C1	-9%
Cc1ccnc(NC(=O)C2c3ccccc3C(=O)N(CC(C)C)C23CCCC3)c1 (configuration not stated)	5µM*
COc1cc(C)c2c(c1C)C[C@H]([C@H](C)C(=O)O)CC2	-13%[44.1 µM]
Cc1nc(-n2nc(C)c(Cc3ccc4c(c3)OCO4)c2C)sc1C(=O)Nc1ccc(Cl)cc1	-19%
CN1CCc2nc3sc(C(=O)Nc4ccccc4C(F)(F)F)c(N)c3cc2C1	8.9µM*
COC(=O)N1CCc2nc(-c3ccc(OC)cc3)nc(-c3ccccc3)c2C1	i
CCCN(C(=O)C(=O)Nc1ccc2nc3n(c(=O)c2c1)CCCCC3)c1ccc(OCC)cc1	-16%
CNC(=O)N1C[C@@H](CN(C)C)[C@H](NS(=O)(=O)c2ccc3c(c2)CCC3)C1	21%
CC(C)NC[C@H]1O[C@@H](CO)[C@@H](O)[C@H]1N1CCCC1	-2%[44.1 µM]
CCOc1ccc(OCC(=O)Nc2nnc3n2CCS3)cc1	5%
O=C(NC1CCN(c2cc(-c3ccccc3)[nH]n2)C1)c1cccc(F)c1 (configuration not stated)	-7%
Cc1cnc(CC2CCN(S(=O)(=O)c3cn(C)cn3)C2)n1C(C)C (configuration not stated)	-12%
C1CC(N2CCC(c3nc(C4CCOC4)no3)CC2)CCO1 (configuration not stated)	-6%
COc1cc(C(=O)Nc2ccc3nc(SCc4ccccc4)sc3c2)cc(OC)c1OC	i
CSc1cccc(NC(=O)O[C@@H]2CC[C@]3(C)C(CC[C@@H](O)[C@H]3CC(=O)N3CCC[C@H]3CO)[C@]2(C)CO)c1 (some centres not stated)	-18%
CCc1ccccc1NC(=O)[C@@H](c1ccccc1)N1Cc2ccccc2C1=O	-6%
CC(C)NC(=O)N1CCOc2ccc(CCC(=O)NCCN3CCOCC3)cc2C1	-6%
COc1ccc(S(=O)(=O)NCC2CCCN(Cc3ccc(-c4ccco4)cc3)C2)cc1 (configuration not stated)	-14%
O=C(NCc1ccncc1)C1CCc2nc(N3CCN(C(=O)C4CCC4)CC3)sc2C1 (configuration not stated)	i
O=C1c2c(nc(CNCc3cnccn3)n2Cc2ccccc2)NCCN1Cc1cccc(Cl)c1	2.2µM*
CCOC(=O)C1CCN(C(c2ccc(SC)cc2)c2c(O)cc(C)n(Cc3ccco3)c2=O)CC1 (configuration not stated)	31%
COc1ccc(C(=O)N2CCCC3(COc4ccccc4C(=O)N3)C2)cc1 (configuration not stated)	-11%
Cn1c(=O)c2c(-c3cccc(Br)c3)n(C(C)(C)CO)cc2n(C)c1=O	-5%
COCCN1C(=O)CC[C@]2(C(=O)NCc3ccc(OC)cc3OC)CCCC[C@@H]12	i
SMILES	Pf Dd2 growth
Cc1ccc(NC(=O)c2ccc(Br)cc2)c(C(=O)c2ccccc2)c1	4%
COc1ccc(CN2C(=O)[C@@H]3C[C@@H](CN3C(=O)c3cnccn3)Oc3ccccc32)cc1	-26%[44.1 µM]
O=C1NCCCCCCN(Cc2ccncc2)[C@@H]2CN(C(=O)C3CCOCC3)CC[C@@H]12	9%
COCC1CN(C(C)=O)CC12CCN(C(=O)NCc1ccccc1)CC2 (configuration not stated)	8%
COc1ccc(-c2cnc3[nH]cc(CC(=O)N4CCNC(=O)C4)c3c2)cc1	7.9µM*
CC1=C[C@@H](CNS(=O)(=O)c2ccccc2)[C@H](C(C)C)C[C@H]1CC(=O)NCCN(C)C	-11%
CCCCCNC(=O)Cc1csc2nc(C)c(-c3cc(C)n(-c4cc(F)ccc4C)n3)c(=O)n12	-13%
Cn1cnc(C(=O)N2CCC(N(Cc3ccccc3)C3CCOCC3)CC2)c1	-7%
CCc1ccc(NC(=O)CN2C(=O)C3(SCC(=O)N3c3ccccc3)c3ccccc32)cc1 (configuration not stated)	11µM*
COc1ccccc1CNC(=O)CCCn1c(=O)c2ccccc2n(Cc2ccccc2F)c1=O	i
Cc1ccc(CNC(=O)CN2C(=O)COc3ccc(S(=O)(=O)Nc4ccccc4)cc32)cc1	-4%
COc1ccc(C2Cn3cnc(C(=O)N4CCC(C(=O)Nc5cccc(F)c5)CC4)c3CO2)cc1 (configuration not stated)	-26%
COc1ccc(-c2nc3c(c(SC)n2)Cc2c(CO)cnc(C)c2O3)cc1	-9%
COc1ccc(CN2C[C@H]3CN(Cc4ccc5c(c4)OCCO5)CCN3C2=O)cc1	11µM*
CC1=C(C(=O)OC2CCCC2)C(c2c(Cl)cccc2Cl)CC(=O)N1 (configuration not stated)	16%
O=C(Cn1cccc1-c1nc(-c2ccc3c(c2)OCO3)no1)NCc1ccc(Cl)cc1	5%
COc1ncccc1C(=O)N1CCc2onc(-c3cccc4ccccc34)c2C1	-20%
O=C(NC[C@H]1O[C@@H](CC(=O)N2CCOCC2)[C@H](O)[C@@H]1O)Nc1ccc(F)cc1F	8%[44.1 µM]

Source: PubChem BioAssay (National Center for Advancing Translational Sciences (NCATS))
